Results filed as inconclusive are left out. Calls of active or inactive are those of the source. Unless noted, the call rests on the fitted dose curve; in most records, active means well fitted curve in the direction sought with a large enough effect in the repeat runs; inconclusive means weak or mixed curves; inactive means no such curve, though single readings can be large; an effect the other way counts as inactive or inconclusive.
Columns and labels:
[1] = qHTS assay to identify small molecule antagonists of the thyroid receptor (TR) signaling pathway - cell viability counter screen (AID 743064); conditions: GH3.TRE-Luc viability, CellTiter-Fluor, 24 h; series mostly up to 70.3 µM; further: nearly all actives have a fitted effect of over 50% in size; further: potency means the concentration at half of the fitted maximal effect
Outline: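 CellTiter-Fluor readout, 30 min at 37 °C/5% CO2, following 23.5 h incubation of GH3.TRE-Luc cells with test compound and 1 nM T3 (final).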

[2] = qHTS assay to identify small molecule antagonists of the thyroid receptor (TR) signaling pathway (AID 743065); conditions: GH3.TRE-Luc, T3-stimulated luciferase inhibition, 23.5 h; series mostly up to 70.3 µM; further: nearly all actives have a fitted effect of over 55% in size
Outline: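 Antagonism measured as loss of luciferase signal in GH3 cells stably carrying a TRE-luciferase reporter, co-treated with compound and T3 (1 nM final) for 23.5 h at 37 C. Viability was read in the same well by CellTiter-Fluor.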

[3] = system: thyroid hormone receptor (rat, GH3 cells); experiment: qHTS assay to identify small molecule agonists of the thyroid receptor (TR) signaling pathway (AID 743066; calls by dose curve); conditions: GH3.TRE-Luc cells, TR agonist luciferase, 24 h; series mostly up to 83.9 µM
[4] = qHTS assay to identify small molecule antagonists of the estrogen receptor alpha (ER-alpha) signaling pathway using the BG1 cell line - cell viability counter screen (AID 743081); conditions: BG1Luc4E2 viability, CellTiter-Fluor, 22 h; series mostly up to 70.3 µM;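 further: compound given together with 17beta-estradiol as the ER stimulus; nearly all actives have a fitted effect of over 45% in size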
Aromatase (Homo sapiens) = Aromatase (Homo sapiens) (UniProt P11511); experiment: qHTS assay to identify aromatase inhibitors (AID 743083); conditions: MCF-7 aro ERE, testosterone-driven ERE luciferase, 24 h; series mostly up to 70.3 µM; further: nearly all actives have a fitted effect of over 55% in size
[5] = biological target: Estrogen receptor (Homo sapiens) (UniProt P03372); experiment: qHTS assay to identify small molecule antagonists of the estrogen receptor alpha (ER-alpha) signaling pathway (AID 743069; active means well fitted curve in the direction sought with a large enough effect in the signal ratio in the repeat runs, not every such curve was filed as active; the % refers to the signal ratio); conditions: HEK293 ER-alpha-UAS-bla, beta-lactamase ratio, antagonist mode; series mostly up to 69.4 µM
Outline: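 ER-alpha-UAS-bla GripTite HEK293 line; 2% charcoal-stripped FBS overnight; plated, 4 hr 37C/5% CO2; cpd in DMSO + 17beta-estradiol, 18 hr 37C; LiveBLAzer B/G FRET substrate 2 hr RT; fluorescence intensity.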

[6] = qHTS assay to identify small molecule antagonists of the estrogen receptor alpha (ER-alpha) signaling pathway - cell viability counter screen (AID 743074; calls by dose curve;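 further: HEK293 cells carrying ER-alpha-UAS-bla reporter stimulated with 17beta-estradiol; nearly all actives have a fitted effect of over 45% in size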); conditions: ERalpha-bla HEK293 viability, CellTiter-Glo luminescence, 18 h; series mostly up to 69.4 µM
[7] = biological target: Estrogen receptor (Homo sapiens) (UniProt P03372); experiment: qHTS assay to identify small molecule agonists of the estrogen receptor alpha (ER-alpha) signaling pathway (AID 743075; calls by dose curve;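 further: HEK293 GripTite cells with ER-alpha and UAS-driven beta-lactamase reporter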); conditions: HEK293 ER-alpha-UAS-bla, beta-lactamase FRET ratio, 18 h; series mostly up to 70.1 µM
[8] = biological target: Estrogen receptor (Homo sapiens) (UniProt P03372); experiment: qHTS assay to identify small molecule agonists of the estrogen receptor alpha (ER-alpha) signaling pathway using the BG1 cell line (AID 743079); conditions: BG1Luc4E2 cells, ERE-luciferase agonist, 22 h; series mostly up to 70.3 µM; further: nearly all actives have a fitted effect of over 20% in size
[9] = qHTS assay to identify small molecule antagonists of the estrogen receptor alpha (ER-alpha) signaling pathway using the BG1 cell line (AID 743080; calls by dose curve;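 further: BG1 cells stimulated with 17beta-estradiol alongside compound; nearly all actives have a fitted effect of over 25% in size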); conditions: BG1Luc4E2 ERE-luciferase antagonist mode, luminescence; series mostly up to 70.3 µM
Outline: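 Luminescence from a 4×ERE-luciferase reporter in BG1-Luc-4E2 cells served as read-out. Cells, pre-cultured 5 days in stripped-serum phenol-red-free medium, were exposed to compound with 17beta-estradiol co-stimulation for 21.5 h at 37 C.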

Measured: Potency

Chain of Aromatase (Homo sapiens) (P11511 whole entry, looked up): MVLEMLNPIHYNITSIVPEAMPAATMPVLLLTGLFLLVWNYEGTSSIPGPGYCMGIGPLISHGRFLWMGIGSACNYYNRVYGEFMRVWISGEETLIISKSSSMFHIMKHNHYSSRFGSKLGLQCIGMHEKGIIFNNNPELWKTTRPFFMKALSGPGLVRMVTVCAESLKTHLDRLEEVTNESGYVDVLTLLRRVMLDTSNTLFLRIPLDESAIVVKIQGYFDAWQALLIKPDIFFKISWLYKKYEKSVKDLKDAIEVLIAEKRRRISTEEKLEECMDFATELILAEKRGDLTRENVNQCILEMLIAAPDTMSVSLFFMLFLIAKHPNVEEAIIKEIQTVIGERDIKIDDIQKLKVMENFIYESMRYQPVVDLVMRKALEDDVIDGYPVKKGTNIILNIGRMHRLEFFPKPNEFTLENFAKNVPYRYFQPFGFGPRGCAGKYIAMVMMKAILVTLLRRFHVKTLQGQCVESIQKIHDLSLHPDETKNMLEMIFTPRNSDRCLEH
Chain of Estrogen receptor (Homo sapiens) (P03372 whole entry, looked up): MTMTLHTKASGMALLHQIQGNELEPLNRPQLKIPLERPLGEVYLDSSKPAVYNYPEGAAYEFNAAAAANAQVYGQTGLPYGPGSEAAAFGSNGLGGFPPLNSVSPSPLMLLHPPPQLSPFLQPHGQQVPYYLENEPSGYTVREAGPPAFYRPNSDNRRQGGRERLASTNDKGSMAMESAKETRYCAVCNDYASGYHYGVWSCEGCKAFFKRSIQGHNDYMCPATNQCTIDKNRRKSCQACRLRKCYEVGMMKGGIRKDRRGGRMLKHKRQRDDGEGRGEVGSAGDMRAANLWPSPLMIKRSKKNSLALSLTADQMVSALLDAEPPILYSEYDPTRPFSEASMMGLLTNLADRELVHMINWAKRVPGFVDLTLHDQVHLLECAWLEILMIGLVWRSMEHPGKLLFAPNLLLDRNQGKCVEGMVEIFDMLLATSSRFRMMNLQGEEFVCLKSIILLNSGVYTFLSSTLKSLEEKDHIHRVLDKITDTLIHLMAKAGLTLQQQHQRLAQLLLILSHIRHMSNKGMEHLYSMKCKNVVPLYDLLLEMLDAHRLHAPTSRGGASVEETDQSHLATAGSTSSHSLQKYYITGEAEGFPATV

CCCCOc1ccc(CC(=O)NO)cc1
inactive: [1] | [2] | [3] | [4] | Aromatase (Homo sapiens)

Oc1ccc(O)c2c(O)cccc12
not listed: [1]
inactive: all other assays above

CCCC(C)C
not listed: [2] | [3]
inactive: all other assays above

CN(C)C/C=C(/c1ccc(Br)cc1)c1cccnc1
active: [1] 10.6 µM
inactive: [3] | [6] | Aromatase (Homo sapiens)

CN(C)CCCNCCCN
inactive: [1] | [5] | [6] | [9] | [4] | Aromatase (Homo sapiens)

C=CCCCCCC
not listed: [1]
inactive: all other assays above
